Among all 5,500 compounds or so, about 2,000 (36%) were called active. Another 18% or so got no clear call; they are omitted. Rule as the data show it: active = normalized growth mostly below about 0.91 (no sharp cut-off); inconclusive = no clear call, values can overlap the other calls; inactive = mostly above about 0.92. This is one part of the list.
Assay: chemical genetic growth profiling, strain panel (AID 1159580);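 also: tested at 20 µM; growth read once vehicle control cultures reached saturation at 30 °C; 1 = growth at the plate median or of vehicle wells; lower values mean less growth of the strain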
Conditions: growth OD
[1] = S. cerevisiae deletion strains, locus YMR263W, strain SAP30, active compounds read low
[2] = S. cerevisiae deletion strains, locus YNL153C, strain GIM3, active compounds read low
[3] = S. cerevisiae deletion strains, locus YAL013W, strain DEP1, active compounds read low
[4] = S. cerevisiae deletion strains, locus YBR229C, strain ROT2, active compounds read low
[5] = S. cerevisiae deletion strains, locus YDL101C, strain DUN1, active compounds read low
[6] = S. cerevisiae deletion strains, locus YDR150W, strain NUM1, active compounds read low
[7] = S. cerevisiae deletion strains, locus YEL061C, strain CIN8, active compounds read low
[8] = S. cerevisiae deletion strains, locus YGR078C, strain PAC10, active compounds read low
[9] = S. cerevisiae deletion strains, locus YHR030C, strain SLT2, active compounds read low
[10] = S. cerevisiae deletion strains, locus YHR087W, strain rtc3, active compounds read low
[11] = S. cerevisiae deletion strains, locus YJL187C, strain SWE1, active compounds read low
[12] = S. cerevisiae deletion strains, locus YJR043C, strain POL32, active compounds read low
[13] = S. cerevisiae deletion strains, locus YJR075W, strain HOC1, active compounds read low
[14] = S. cerevisiae deletion strains, locus YLR039C, strain RIC1, active compounds read low
[15] = S. cerevisiae deletion strains, locus YLR058C, strain SHM2 (second series), active compounds read low
[16] = S. cerevisiae deletion strains, locus YLR085C, strain ARP6, active compounds read low
[17] = S. cerevisiae deletion strains, locus YLR262C, strain YPT6, active compounds read low
[18] = S. cerevisiae deletion strains, locus YML094W, strain GIM5, active compounds read low
[19] = S. cerevisiae deletion strains, locus YMR219W, strain ESC1, active compounds read low
[20] = S. cerevisiae deletion strains, locus YNL298W, strain CLA4 (second series), active compounds read low
[21] = S. cerevisiae deletion strains, locus YNL322C, strain KRE1, active compounds read low
[22] = S. cerevisiae deletion strains, locus YNR030W, strain Alg12, active compounds read low
[23] = S. cerevisiae deletion strains, locus YPL055C, strain LGE1, active compounds read low
[24] = S. cerevisiae deletion strains, locus YPL241C, strain CIN2, active compounds read low
[25] = S. cerevisiae deletion strains, locus YPR135W, strain CTF4, active compounds read low

Measured: normalized growth

Nc1nc(OCc2ccccc2)c2[nH]cnc2n1
inactive: S. cerevisiae deletion strains, locus YAL040C, strain CLN3, active compounds read low 0.994 | S. cerevisiae deletion strains, locus YCL061C, strain MRC1 (second series), active compounds read low 1 | S. cerevisiae deletion strains, locus YDR363W, strain ESC2, active compounds read low 1.02 | S. cerevisiae deletion strains, locus YER002W, strain NOP16, active compounds read low 1 | [1] 1 | [2] 0.999 | S. cerevisiae deletion strains, locus YNL175C, strain NOP13, active compounds read low 0.982 | S. cerevisiae deletion strains, locus YNL197C, strain WHI3, active compounds read low 0.984 | S. cerevisiae deletion strains, locus YNL224C, strain SQS1, active compounds read low 1.02 | S. cerevisiae deletion strains, locus YOR083W, strain WHI5 (second series), active compounds read low 1.01

O=[N+]([O-])c1ccc(N2CCCCC2)nc1N1CCCCC1
inactive: [3] 0.967 | [4] 0.96 | [5] 0.978 | [6] 0.961 | [7] 0.95 | [8] 0.963 | S. cerevisiae deletion strains, locus YGR229C, strain SMI1, active compounds read low 0.961 | [10] 0.943 | [11] 0.954 | [12] 0.977 | [13] 0.914 | [15] 0.954 | [18] 0.9 | [1] 0.95 | [20] 0.906 | [22] 0.89 | [23] 0.908
active: [9] 0.587 | [14] 0.581 | [16] 0.568 | [17] 0.59 | [19] 0.944 | [2] 0.909 | [21] 0.921 | [24] 0.803 | [25] 0.587

O=[N+]([O-])c1cc(C(F)(F)F)c(N2CCCCC2)cc1N1CCCCC1
inactive: [3] 0.996 | [4] 0.994 | [5] 1.03 | [6] 1.01 | [7] 0.967 | [8] 1.01 | [9] 1.01 | [10] 0.98 | [11] 0.977 | [12] 1.01 | [13] 0.996 | [14] 0.864 | [15] 0.974 | [16] 0.915 | [17] 0.972 | [18] 0.973 | [19] 0.983 | [1] 1.01 | S. cerevisiae deletion strains, locus YMR307W, strain GAS1, active compounds read low 1.02 | [2] 1.03 | [20] 1.03 | [21] 0.989 | [22] 0.989 | [23] 0.978 | [24] 1.02 | [25] 0.977 | S. cerevisiae strains, strain wild type, active compounds read low 0.992

CCCCC/C=C/CCC(=O)N[C@H]1[C@H](Oc2c3cc4cc2Oc2ccc(cc2Cl)[C@@H](O[C@@H]2O[C@H](CO)[C@@H](O)[C@H](O)[C@H]2NC(C)=O)[C@@H]2NC(=O)[C@H](NC(=O)[C@@H]4NC(=O)[C@H]4NC(=O)C(Cc5ccc(c(Cl)c5)O3)NC(=O)[C@H](N)c3ccc(O)c(c3)Oc3cc(O)cc4c3)c3ccc(O)c(c3)-c3c(OC4O[C@H](CO)[C@@H](O)[C@H](O)[C@@H]4O)cc(O)cc3[C@@H](C(=O)O)NC2=O)O[C@H](CO)[C@@H](O)[C@@H]1O (stereo partly drawn)
inactive: S. cerevisiae deletion strains, locus YAL021C, strain ccr4, active compounds read low 1 | S. cerevisiae deletion strains, locus YAL026C, strain drs2, active compounds read low 1 | S. cerevisiae deletion strains, locus YAL030W, strain snc1, active compounds read low 0.995 | S. cerevisiae deletion strains, locus YBL061C, strain skt5, active compounds read low 0.987 | S. cerevisiae deletion strains, locus YBR009C, strain hhf1, active compounds read low 0.996 | S. cerevisiae deletion strains, locus YBR023C, strain chs3, active compounds read low 0.998 | S. cerevisiae deletion strains, locus YBR171W, strain sec66, active compounds read low 1 | S. cerevisiae deletion strains, locus YBR231C, strain swc5, active compounds read low 0.991 | S. cerevisiae deletion strains, locus YBR279W, strain paf1, active compounds read low 0.997 | S. cerevisiae deletion strains, locus YCL011C, strain gbp2, active compounds read low 1.01 | S. cerevisiae deletion strains, locus YCL016C, strain dcc1, active compounds read low 0.995 | S. cerevisiae deletion strains, locus YCL061C, strain MRC1, active compounds read low 0.999 | S. cerevisiae deletion strains, locus YCL069W, strain vba3, active compounds read low 0.996 | S. cerevisiae deletion strains, locus YCR088W, strain abp1, active compounds read low 1.01 | S. cerevisiae deletion strains, locus YDL005C, strain med2, active compounds read low 0.995 | S. cerevisiae deletion strains, locus YDL040C, strain nat1, active compounds read low 1 | S. cerevisiae deletion strains, locus YDR001C, strain nth1, active compounds read low 1 | S. cerevisiae deletion strains, locus YDR069C, strain doa4, active compounds read low 1 | S. cerevisiae deletion strains, locus YDR137W, strain rgp1, active compounds read low 1.01 | S. cerevisiae deletion strains, locus YDR159W, strain sac3, active compounds read low 0.977 | S. cerevisiae deletion strains, locus YDR195W, strain ref2 0.918 | S. cerevisiae deletion strains, locus YDR297W, strain sur2, active compounds read low 0.998 | S. cerevisiae deletion strains, locus YDR334W, strain swr1, active compounds read low 1.01 | S. cerevisiae deletion strains, locus YDR335W, strain msn5, active compounds read low 0.998 | S. cerevisiae deletion strains, locus YDR392W, strain spt3, active compounds read low 0.967 | S. cerevisiae deletion strains, locus YEL003W, strain gim4, active compounds read low 0.989 | S. cerevisiae deletion strains, locus YEL037C, strain rad23, active compounds read low 1.05 | S. cerevisiae deletion strains, locus YEL061C, strain CIN8 (second series), active compounds read low 0.999 | S. cerevisiae deletion strains, locus YER015W, strain faa2, active compounds read low 0.999 | S. cerevisiae deletion strains, locus YER016W, strain bim1, active compounds read low 1.01 | S. cerevisiae deletion strains, locus YER111C, strain swi4, active compounds read low 0.987 | S. cerevisiae deletion strains, locus YER155C, strain BEM2 (second series), active compounds read low 1.01 | S. cerevisiae deletion strains, locus YFR010W, strain ubp6, active compounds read low 1.03 | S. cerevisiae deletion strains, locus YGL167C, strain pmr1, active compounds read low 0.993 | S. cerevisiae deletion strains, locus YGL173C, strain kem1, active compounds read low 0.994 | S. cerevisiae deletion strains, locus YGL227W, strain vid30, active compounds read low 1 | S. cerevisiae deletion strains, locus YGL240W, strain doc1, active compounds read low 0.973 | S. cerevisiae deletion strains, locus YGL253W, strain hxk2, active compounds read low 1 | S. cerevisiae deletion strains, locus YHR013C, strain ard1, active compounds read low 0.981 | S. cerevisiae deletion strains, locus YHR027C, strain rpn1, active compounds read low 1 | [9] 0.964 | S. cerevisiae deletion strains, locus YHR079C, strain IRE1, active compounds read low 0.956 | S. cerevisiae deletion strains, locus YHR142W, strain chs7, active compounds read low 1.03 | S. cerevisiae deletion strains, locus YJL092W, strain hpr5, active compounds read low 1 | S. cerevisiae deletion strains, locus YJL095W, strain BCK1 (second series), active compounds read low 1 | S. cerevisiae deletion strains, locus YJL095W, strain BCK1, active compounds read low 0.956 | S. cerevisiae deletion strains, locus YJL115W, strain asf1, active compounds read low 0.996 | S. cerevisiae deletion strains, locus YJL129C, strain trk1, active compounds read low 1 | S. cerevisiae deletion strains, locus YJL154C, strain vps35, active compounds read low 1.01 | S. cerevisiae deletion strains, locus YJL164C, strain tpk1, active compounds read low 1.01 | S. cerevisiae deletion strains, locus YJL166W, strain qcr8, active compounds read low 0.993 | [11] 1 | S. cerevisiae deletion strains, locus YJR066W, strain TOR1, active compounds read low 0.935 | S. cerevisiae deletion strains, locus YKL160W, strain elf1, active compounds read low 0.995 | S. cerevisiae deletion strains, locus YKR026C, strain gcn3, active compounds read low 0.99 | S. cerevisiae deletion strains, locus YKR091W, strain srl3, active compounds read low 0.996 | S. cerevisiae deletion strains, locus YLL001W, strain dnm1, active compounds read low 1.02 | S. cerevisiae deletion strains, locus YLL026W, active compounds read low 0.996 | S. cerevisiae deletion strains, locus YLL041C, strain sdh2, active compounds read low 1 | S. cerevisiae deletion strains, locus YLR027C, strain aat2, active compounds read low 1.01 | S. cerevisiae deletion strains, locus YLR113W, strain HOG1, active compounds read low 0.942 | S. cerevisiae deletion strains, locus YLR221C, strain rsa3, active compounds read low 1.01 | S. cerevisiae deletion strains, locus YLR258W, strain gsy2, active compounds read low 1.01 | S. cerevisiae deletion strains, locus YLR262C, strain YPT6 (second series), active compounds read low 1.01 | S. cerevisiae deletion strains, locus YLR320W, strain mms22, active compounds read low 0.988 | S. cerevisiae deletion strains, locus YLR342W, strain FKS1, active compounds read low 0.988 | S. cerevisiae deletion strains, locus YLR357W, strain rsc2, active compounds read low 1 | S. cerevisiae deletion strains, locus YLR370C, strain arc18, active compounds read low 1 | S. cerevisiae deletion strains, locus YLR384C, strain iki3, active compounds read low 1 | S. cerevisiae deletion strains, locus YML120C, strain ndi1, active compounds read low 1.01 | S. cerevisiae deletion strains, locus YMR058W, strain fet3, active compounds read low 1 | S. cerevisiae deletion strains, locus YMR125W, strain sto1, active compounds read low 1.01 | S. cerevisiae deletion strains, locus YMR129W, active compounds read low 0.998 | S. cerevisiae deletion strains, locus YMR205C, strain PFK2, active compounds read low 0.993 | S. cerevisiae deletion strains, locus YMR231W, strain pep5, active compounds read low 0.991 | S. cerevisiae deletion strains, locus YNL071W, strain lat1, active compounds read low 1 | S. cerevisiae deletion strains, locus YNL183C, strain NPR1, active compounds read low 0.936 | S. cerevisiae deletion strains, locus YNL209W, strain ssb2, active compounds read low 1 | S. cerevisiae deletion strains, locus YNL248C, strain rpa49, active compounds read low 1.01 | S. cerevisiae deletion strains, locus YNL322C, strain KRE1 (second series), active compounds read low 0.991 | S. cerevisiae deletion strains, locus YNR049C, strain mso1, active compounds read low 1.01 | S. cerevisiae deletion strains, locus YOR001W, strain rrp6, active compounds read low 1.01 | S. cerevisiae deletion strains, locus YOR070C, strain gyp1, active compounds read low 1.02 | S. cerevisiae deletion strains, locus YOR080W, strain dia2, active compounds read low 0.98 | S. cerevisiae deletion strains, locus YOR083W, strain WHI5, active compounds read low 1 | S. cerevisiae deletion strains, locus YOR106W, strain vam3, active compounds read low 1.02 | S. cerevisiae deletion strains, locus YOR231W, strain MKK1, active compounds read low 0.961 | S. cerevisiae deletion strains, locus YOR265W, strain rbl2, active compounds read low 1 | S. cerevisiae deletion strains, locus YOR270C, strain vph1, active compounds read low 0.993 | S. cerevisiae deletion strains, locus YOR290C, strain snf2, active compounds read low 1.01 | S. cerevisiae deletion strains, locus YPL051W, strain arl3, active compounds read low 1.01 | S. cerevisiae deletion strains, locus YPL078C, strain atp4, active compounds read low 0.999 | S. cerevisiae deletion strains, locus YPL106C, strain sse1, active compounds read low 0.971 | S. cerevisiae deletion strains, locus YPL240C, strain hsp82, active compounds read low 0.999 | S. cerevisiae deletion strains, locus YPL256C, strain CLN2, active compounds read low 0.946
